Only some compounds are listed: those with a hit (about 5.7% of all), similar ones and a draw of the others.
hgDAF12 agonist – H. glycines DAF-12 receptor agonists, primary screen, cell-based, luminescence, HEK293, GAL4 fusion, UAS-luciferase. HEK293 GAL4-hgDAF12 UAS-luciferase reporter, agonist luminescence; normalized to butyrate control. activation, % at 6.8 µM. actives 1.8% (n = 370,000). AID 687014, 2013;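 active = activation above a cutoff set at the mean of all screened compounds plus 3 SD, cut at about 10% in these data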;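 note: 0% = DMSO wells and 100% = sodium butyrate wells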
AHR activator – AHR activators, primary screen, cell-based, luminescence, luciferase reporter, human; AHR-responsive luciferase reporter cells; Aryl hydrocarbon receptor (Homo sapiens), P35869; activation, % at 5 µM; actives 2.5% (n = 320,000); in the data active = activation above about 47%;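 note: 0% = vehicle wells and 100% = reference agonist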
ssDAF12 agonist – S. stercoralis DAF-12 nuclear receptor activators, primary screen, cell-based, luminescence, HEK293, GRIP1 co-expression, lit1-tk-luc; Nuclear hormone receptor DAF-12 (Strongyloides stercoralis); HEK293 ssDAF-12/GRIP1 lit1-tk-luc reporter; % of 3 µM dafachronic acid response; activation, % at 6.8 µM; actives 1% (n = 370,000); AID 652126, 2013;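 active = activation above the mean over all tested compounds plus 3 SD, cut at about 0.9% in these data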;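 note: 0% = DMSO-only wells and 100% = 3 µM delta7-dafachronic acid wells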
DAX1 inh-1 – DAX1 (NR0B1) inhibitors, primary screen, cell-based, HEK293, Gal4-DAX1, luciferase luminescence. Nuclear receptor subfamily 0 group B member 1 (Homo sapiens), P51843. HEK293 Gal4-DAX1 luciferase reporter. inhibition, % at 6.75 µM. actives 0.99% (n = 340,000). AID 504766, 2011;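 active = inhibition above the mean over all tested compounds plus 3 SD, cut at about 4.2% in these data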;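 note: 0% = DAX1-transfected cells with DMSO and 100% = empty-vector control cells with DMSO; inhibition shows as a rise in luminescence from relieved DAX1 repression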
Target sequence (P51843 207-470 limits assumed): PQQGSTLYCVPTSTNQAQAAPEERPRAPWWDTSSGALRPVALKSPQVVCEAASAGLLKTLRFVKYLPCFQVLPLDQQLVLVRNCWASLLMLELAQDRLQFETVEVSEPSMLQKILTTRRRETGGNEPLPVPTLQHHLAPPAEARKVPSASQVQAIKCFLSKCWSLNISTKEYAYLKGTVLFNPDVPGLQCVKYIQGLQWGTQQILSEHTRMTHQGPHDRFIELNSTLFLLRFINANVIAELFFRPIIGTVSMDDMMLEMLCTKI
hcDAF12 agonist – H. contortus DAF-12 nuclear receptor activators, primary screen, cell-based, luminescence, HEK293, lit1-tk-luc reporter; actives 1.4% (n = 370,000); HEK293 hcDAF-12 lit1-tk-luc reporter; 0% DMSO, 100% Δ7-dafachronic acid; activation, % at 6.8 µM;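 active = activation above the mean of all tested compounds plus 3 SD, cut at about 5.5% in these data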;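 note: 100% = response to 3 µM Δ7-dafachronic acid high control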
DAX1 inh-2 – DAX1 (NR0B1) inhibitors on StAR promoter, primary screen, cell-based, luminescence, SF-1 (NR5A1), full-length DAX-1 | HEK293T StAR-luciferase reporter, SF-1/DAX-1 repression relief | inhibition, % at 6.8 µM | actives 1.1% (n = 370,000) | AID 652010, 2013;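 active = inhibition above the mean over all tested compounds plus 3 SD, cut at about 3.6% in these data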;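 note: 0% = DAX-1 cells with DMSO and 100% = cells lacking DAX-1 with DMSO; higher inhibition means more luminescence from relief of DAX-1 repression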
Numbers without * were called inactive; / = not tested or not shown.

SMILES	hgDAF12 agonist	AHR activator	ssDAF12 agonist	DAX1 inh-1	hcDAF12 agonist	DAX1 inh-2
CCOC(=O)c1cccnc1SCc1cc(=O)n2ccccc2n1	3.4	29.1	2.1*	-0.2	4.0	1.7
COc1cccc2sc(Nc3nc(-c4ccncc4)cs3)nc12	5.6	63.7*	-1.5	-2.0	-0.4	-4.2
C=CCn1nc2ccccc2c1OCCO	5.0	7.4	0.0	3.0	6.0*	0.2
O=C(N/N=C/c1ccc([N+](=O)[O-])o1)c1ccc2c(c1)OCO2	-12.9	/	-2.3	-2.7	-6.5	-5.9
COC(=O)[C@H]1Cc2c([nH]c3ccccc23)[C@H](c2ccccc2)N1	0.1	18.9	0.0	1.0	6.4*	-0.1
CCNS(=O)(=O)c1ccc2c(c1)NCC2	-3.2	-1.9	1.7*	-0.2	-1.6	-0.3
Nc1ccc(OCc2ccccc2)cc1[N+](=O)[O-]	11.0*	/	-0.9	-0.4	1.0	-0.8
O=C(CC1NCCc2ccccc21)Nc1ccc(Oc2ccccc2)cc1 (configuration not stated)	-1.3	4.7	-1.0	-0.5	-1.7	0.2
COc1ccccc1-c1nnc(Nc2nc3c(OC)cccc3s2)o1	-7.4	110.7*	-0.9	-3.3	-1.9	-2.9
C[C@@H]1CN([C@@H](C)CO)C(=O)CCCn2nncc2CO[C@H]1CN(C)S(=O)(=O)c1ccc(-n2cccn2)cc1	0.8	/	-0.8	0.2	-0.9	-0.1
Cc1c(OC(C)C(=O)NCc2ccncc2)ccc2c3c(c(=O)oc12)CCCC3 (configuration not stated)	-2.2	-4.7	-1.6	-0.6	-3.6	-3.1
CC(=O)c1c(C)nc(-c2ccccc2)nc1NC(=O)Cc1ccccc1	-1.4	-6.6	-2.0	-0.9	-1.4	-0.8
O=C1CCC[C@@H]2Cc3nc4cc5c(cc4cc3[C@@H]3CCN1[C@H]23)OCO5	4.7	/	-1.1	6.1*	0.4	0.0
COc1ccc2nc3cc(Cl)ccc3c(Nc3cc(CN4CCCC4)c(O)c(CN4CCCC4)c3)c2n1	-5.7	3.7	0.3	/	1.8	4.3*
CCCn1c(=O)[nH]c(=O)c2c1nc(-c1cc([N+](=O)[O-])ccc1Cl)n2CCOC	-2.8	0.1	-1.4	-0.7	1.7	0.0
O=C(N/N=C/c1ccco1)c1cccc(N2Cc3ccccc3C2)c1	2.1	12.4	-1.2	0.5	-0.4	0.0
CCCNC(=O)Cn1cc(S(=O)(=O)N2CCCC2)c(S(=O)(=O)N2CCCC2)c1	1.9	0.5	-1.1	0.8	1.5	3.9*
COc1ccc(C(C#N)N2N=C(C)CC2c2ccccc2)cc1OC (configuration not stated)	-2.0	0.1	-0.3	-0.5	0.4	-0.1
O=C(C[n+]1cccc2ccccc21)c1ccc(Br)cc1	3.0	65.0*	2.2*	2.3	5.0	-0.2
Cc1cc(C(=O)NC(=S)Nc2ccccc2N2CCOCC2)ccc1[N+](=O)[O-]	0.0	12.4	0.0	-0.1	-1.2	-0.2
CC(=O)N1CCCN(C(=O)c2ccc3nc(Cc4ccccc4F)oc3c2)CC1	-0.2	-2.3	-1.1	1.7	-1.5	-0.7
Cc1ccc(NC(=O)c2cc(C)no2)cc1	3.9	-0.7	-1.1	-0.3	1.1	0.9
Cc1ccsc1/C=N/Nc1ccc(C(=O)O)cc1	2.4	-3.9	0.3	-5.2	6.4*	0.8
COc1ccccc1N1CCN(C(=O)CCc2ccccc2)CC1	0.5	7.6	-0.3	0.5	-1.8	-1.7
O=C(/C=C/[C@H]1O[C@@H](n2ccc(=O)[nH]c2=O)[C@H](O)[C@@H]1O)NC1CCN(Cc2ccccc2)C1 (some centres not stated)	1.0	/	0.0	/	1.9	0.2
SMILES	hgDAF12 agonist	AHR activator	ssDAF12 agonist	DAX1 inh-1	hcDAF12 agonist	DAX1 inh-2
O=C(O)CCSc1nc(C(F)(F)F)cc(=O)n1-c1ccccc1	-1.6	1.5	-1.1	5.7*	-0.3	0.4
CC1CCN(C(=O)COC(=O)[C@H](C)NS(=O)(=O)/C=C/c2ccccc2)CC1	-1.2	-4.5	-1.5	0.2	-0.5	-0.9
CCCCn1c(N)c(N(CC(C)C)C(=O)CCCn2c(=O)oc3ccccc32)c(=O)[nH]c1=O	0.9	-0.6	-1.4	4.3*	-1.3	0.1
S=C1NC(c2ccccc2)=CC(c2ccccc2)N1 (configuration not stated)	2.9	2.5	-0.1	/	1.4	-0.7
COc1ccc(C(=O)Nc2ccccc2N2CCOCC2)cc1[N+](=O)[O-]	1.5	15.2	-1.8	-0.2	-0.7	-0.8
O=C1C(Oc2ccccc2)C(c2ccc3c(c2)OCO3)N1CCc1ccc(F)cc1 (configuration not stated)	-1.4	71.4*	0.5	2.9	-2.7	0.1
O=C(c1cc(COc2c(F)cccc2F)on1)N1C[C@H]2CC[C@H]1C2	11.3*	5.4	0.0	1.3	4.0	3.5
Cc1ccc(-c2[nH]c3cc(C(N)=O)ccc3c(=O)c2O)cc1	0.5	66.3*	-0.4	0.9	4.3	0.2
Cc1cc(C)cc(NC(=O)c2sc3nc(C)cc(C)c3c2N)c1	5.8	-11.3	-0.8	-0.7	0.6	0.7
Cc1ccccc1C(=O)NCCCNC(=O)c1ccccc1C	0.1	2.9	-1.1	/	-0.4	-0.8
COc1ccccc1/C=N/NC(=S)Nc1cccnc1	5.4	59.0*	-1.6	0.1	-2.8	-1.4
O=C(NCCSc1ccccc1)c1cncc(Br)c1	10.1	4.4	-0.9	2.4	1.5	1.7
COc1ccc(C)cc1NC(=O)C(OC(=O)c1cnc(C)cn1)c1ccccc1 (configuration not stated)	-1.7	60.3*	-0.9	-1.3	-0.5	-0.4
C(=C\c1ccccc1)/CSc1nc2ncccc2[nH]1	5.3	2.6	0.0	4.5*	0.9	0.5
CCOC(=O)C(=CNc1ccc(Oc2cncc(Cl)c2)nc1)C(=O)OCC	2.4	5.3	-1.4	1.0	-0.4	-0.5
O=C(Nc1cc2nn(-c3ccccc3)nc2cc1Cl)c1ccco1	2.8	47.3*	0.2	1.9	3.2	-0.3
Clc1ccc(C2Nc3cccc4cccc(c34)N2)cc1	0.8	60.1*	0.2	0.1	4.5	-0.6
C/C(=N/Nc1ccnc2cc(Cl)ccc12)c1ccc(N)cc1	-1.2	57.1*	-1.2	0.3	0.6	0.1

Screening data as filed in PubChem.
